Source: the supplement of paper PMC11219838

System: Caenorhabditis elegans L1 (N2)
Experiment: survival and reproduction score of C. elegans L1 (0: 0-10 living worms, 1: 11-20, 2: 21-50, 3: >50, 4: overgrown) (score 0-4); higher = more worms, less nematicidal, active = 1 or less; extreme values may be limits of the assay
Conditions: 60 µM; 6 days; temperature: 20 °C
Method in brief: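 Synchronized C. elegans N2 L1s (about 20 per well) were grown in 96-well plates in liquid NGM with E. coli HB101 and compound at 60 µM final (0.6% v/v DMSO), shaken sealed at 200 rpm and 20 °C for 6 days. The ordinal score for survival and reproduction counted living worms per well under a dissection microscope. The scale ran 0 (0–10 worms) to 4 (overgrown, starved), averaged over two biological replicates.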

| SMILES | survival and reproduction score |
| --- | --- |
| Cc1nnc(CSc2nnc(-c3ccc(Cl)cc3)o2)o1 | 4 (inactive) |
| CCOC(=O)c1sc(NC(=O)CSc2nnc(-c3ccc(Cl)cc3)o2)c(C#N)c1C | 4 (inactive) |
| CCOc1ccc(-c2nc(-c3ccccc3C)no2)cc1 | 4 (inactive) |
| COc1ccc(-c2nc(-c3ccccc3Cl)no2)cc1 | 4 (inactive) |
| CC(C)(C)C(=O)Nc1ccccc1-c1nc(-c2ccncc2)no1 | 4 (inactive) |
| Cc1cccc(-c2noc(-c3ccccc3Br)n2)c1 | 3.5 (inactive) |
| Brc1ccc(-c2nnc(SCc3ccccc3)o2)cc1 | 4 (inactive) |
| Cc1cccc(-c2noc(-c3cccc(Br)c3)n2)c1 | 4 (inactive) |
| O=C(Nc1ccccc1-c1nc(-c2cccnc2)no1)c1cc2ccccc2o1 | 4 (inactive) |
| N#Cc1ccc(OCc2nc(-c3ccc(Br)o3)no2)cc1 | 4 (inactive) |
| COc1ccc(Cl)cc1-c1noc(-c2ccc(Cl)cc2)n1 | 4 (inactive) |
| Cc1ccc(SCc2nc(-c3cccc(C)c3)no2)cc1 | 4 (inactive) |
| Cn1c(SCc2nc(-c3cccs3)no2)nnc1-c1ccco1 | 4 (inactive) |
| COc1ccc(-c2noc(-c3ccc(C)cc3Cl)n2)cc1 | 4 (inactive) |
| Cc1ccc(-c2nc(-c3cccnc3)no2)cc1Cl | 0 (active) |
| Clc1cc(Br)ccc1OCc1nc(-c2ccccn2)no1 | 4 (inactive) |
| COc1ccc(-c2nnc(SCc3cccc(C#N)c3)o2)cc1 | 4 (inactive) |
| Cc1ccccc1-c1nnc(SCc2ccccc2Cl)o1 | 4 (inactive) |
| Cc1ccc(-c2noc(-c3cc(C)cc(C)c3)n2)cc1 | 4 (inactive) |

| SMILES | survival and reproduction score |
| --- | --- |
| CC1CCN(C(=O)CSc2nnc(-c3cc4ccccc4o3)o2)CC1 | 4 (inactive) |
| COc1ccc(-c2noc(-c3ccc(C)c(Cl)c3)n2)cc1 | 4 (inactive) |
| O=C(CSc1nnc(-c2ccc(Cl)cc2)o1)NCc1ccccc1 | 4 (inactive) |
| O=C(CSc1nnc(-c2ccccc2)o1)OCc1ccccc1 | 4 (inactive) |
| Cc1cc(C)cc(NC(=O)CSc2nnc(-c3ccccc3)o2)c1 | 4 (inactive) |
| Ic1ccccc1-c1nc(-c2cccnc2)no1 | 3.5 (inactive) |
| O=C(CSc1nnc(-c2ccccc2)o1)NC1CCCCC1 | 4 (inactive) |
| CC(C)(C)c1ccc(-c2nnc(SCC(=O)c3ccc(F)cc3)o2)cc1 | 4 (inactive) |
| Cc1cc(NC(=O)CSc2nnc(-c3ccc(Cl)cc3Cl)o2)no1 | 4 (inactive) |
| Clc1ccc(OCc2nc(-c3ccc(Br)o3)no2)cc1 | 3.5 (inactive) |
| c1ccc(CSc2nnc(-c3cccnc3)o2)cc1 | 4 (inactive) |
| CCN(C(=O)CSc1nnc(-c2ccncc2)o1)c1ccccc1 | 4 (inactive) |
| O=C(CSc1nnc(-c2ccccc2Cl)o1)NCc1ccco1 | 4 (inactive) |
| Cc1ccc(-c2nnc(SCC(=O)Nc3ccc(Br)c(C)c3C)o2)cc1 | 4 (inactive) |
| Brc1ccc(-c2nc(-c3ccccc3)no2)cc1 | 0 (active) |
| Clc1ccccc1OCc1nc(-c2ccccn2)no1 | 4 (inactive) |
| COc1ccc(-c2nnc(SCC(=O)Nc3cc(Cl)ccc3C)o2)cc1 | 4 (inactive) |
| CCc1ccc(OCc2nc(-c3ccc(C)cc3)no2)cc1 | 2 (inactive) |
| COc1ccc(-c2noc(-c3cccc(Br)c3)n2)cc1 | 4 (inactive) |
